Test results taken from PubChem BioAssay (Tox21).
“And” between values parts separate entries of the source, which are not always exact repeats. Equal entries are not always repeated. Results filed as inconclusive are left out. A call without a number means that no potency is given here. Some structures have more than one record in an assay (separate samples or runs), and their calls can disagree. The source made the active and inactive calls. Calls come from the whole dose curve; as a rule, active = well fitted inhibition curve with a large enough effect in the repeat runs; inconclusive = weak or mixed curves; inactive = no such curve, though single readings can be large or run the other way.

Assay: qHTS assay to identify small molecule antagonists of the estrogen related receptor (ERR) signaling pathway from Tox21 library (AID 1224848); note: nearly all actives have a fitted effect of over 50% in size
Details: ERR reporter cell line, luciferase antagonist mode, 18 h; series mostly up to 92.4 µM
Description: U.S. Tox21 Program National Center for Advancing Translational Sciences [NCATS] NIH Chemical Genomics Center [NCGC] U.S. Environmental Protection Agency [EPA] National Institutes of Environmental Health Sciences [NIEHS] National Toxicology Program [NTP] U.S. Food and Drug Administration [FDA] Tox21 Assay Overview: Estrogen related receptors (ERRs), the first orphan nuclear receptors discovered, play an important role in the control of cellular energy metabolism. ERRs are required for high-energy production in response to the environmental challenges. ERR-alpha was also identified as an adverse marker for breast cancer progression; ERR-alpha-positive tumors have a poor prognosis. To screen and to identify environmental compounds that perturb the ERR signaling pathways could provide valuable information for potential therapeutic or preventive measures in the treatment of metabolic disease. For identifying ERR antagonists, ERR cell line (provided by NTP) has been used to screen Tox21 10K library.
Tox21 Assay Protocol Summary: The ERR cells were dispensed at 2,000 cells/5 ul/well in 1536-well white plates using a Multidrop dispenser. After the assay plates were incubated at a 37 C/5% CO2 incubator for 6 hours, 23 nL of compounds dissolved in DMSO, positive and negative controls or DMSO only was transferred to the assay plate by a pin tool. The plates were incubated at 37 C for 18 hours. 4 ul/well of One-Glo reagent was added into the assay plates using a Flying Reagent Dispenser. After 30-minute incubation at room temperature, the luminescence intensity in the plates was measured using a ViewLux plate reader.
Potency is the fitted concentration of half-maximal effect.

Row | Compound | Potency
1 | Oc1ccc(-c2ccccc2)cc1 | inactive
2 | CCOP(=S)(OCC)O/N=C(\C#N)c1ccccc1 | inactive
3 | C1=Cc2cccc3cccc1c23 | inactive
4 | C#CCOS(=O)OC1CCCCC1Oc1ccc(C(C)(C)C)cc1 (stereo not given) | 1.37 µM (active) and 1.54 µM (active)
5 | O=S(=O)(Oc1ccc(Cl)cc1)c1ccc(Cl)cc1 | inactive
6 | CC(C)(c1cc(Cl)c(O)c(Cl)c1)c1cc(Cl)c(O)c(Cl)c1 | inactive
7 | COP(=O)(OC)OC | inactive
8 | CCC(CC)Nc1c([N+](=O)[O-])cc(C)c(C)c1[N+](=O)[O-] | inactive
9 | CCC(C)c1ccc(O)cc1 (stereo not given) | inactive
10 | CCOC(=S)S | 73 µM (active)
11 | CCN(CC)N=O | inactive
12 | CC(C)C(=O)OCC(C)(C)C(OC(=O)C(C)C)C(C)C (stereo not given) | inactive
13 | c1nc[nH]n1 | inactive
14 | O=[N+]([O-])c1cccc2ccccc12 | inactive
15 | O=C(Nc1ccc(Br)cc1)c1cc(Br)cc(Br)c1O | 12.2 µM (active)
16 | CCCCN(CC)c1c([N+](=O)[O-])cc(C(F)(F)F)cc1[N+](=O)[O-] | inactive
17 | Oc1cc(Cl)ccc1Oc1ccc(Cl)cc1Cl | 11.1 µM (active) and 18.8 µM (active)
18 | CCC(C)(C)c1ccc(O)cc1 | inactive
19 | C=C(C)[C@H]1Cc2c(ccc3c2O[C@@H]2COc4cc(OC)c(OC)cc4[C@@H]2C3=O)O1 | 39.1 nM (active) and 9.7 nM (active) and 10.6 nM (active)
20 | OCC(O)CO | inactive

Row | Compound | Potency
21 | C=C(C)C(=O)OCC1CO1 (stereo not given) | inactive
22 | CCCCC(CC)COC(=O)Cl (stereo not given) | inactive
23 | O=Cc1ccco1 | inactive
24 | N#Cc1cc(Br)c(O)c(Br)c1 | 48.5 µM (active) and 37.1 µM (active)
25 | NNC(=S)NN | 62.8 µM (active)
26 | c1ccc(NNc2ccccc2)cc1 | inactive
27 | O=[N+]([O-])c1ccc(O)c([N+](=O)[O-])c1 | 21.8 µM (active) and 21.7 µM (active)
28 | NNC(N)=S | 16 µM (active) and 61.1 µM (active)
29 | Nc1c(Cl)cc([N+](=O)[O-])cc1Cl | 30.8 µM (active) and 24.3 µM (active)
30 | CCC(C)c1cc([N+](=O)[O-])cc([N+](=O)[O-])c1O (stereo not given) | inactive and 13.7 µM (active)
31 | CC(C)c1ccc(CO)cc1 | inactive
32 | c1ccc(N=Nc2ccccc2)cc1 | inactive
33 | CCN(CC)C(=O)SCc1ccc(Cl)cc1 | inactive
34 | Brc1ccc(Oc2cc(Br)c(Br)cc2Br)c(Br)c1 | inactive
35 | ClC1C(Cl)C(Cl)C(Cl)C(Cl)C1Cl (stereo not given) | inactive and 48.6 µM (active)
36 | CC(C)(OOC(C)(C)c1ccccc1)c1ccccc1 | inactive
37 | Nc1ccc(Cl)cc1N | inactive
38 | NCc1cccnc1 | inactive
39 | Cc1cccc(N)c1N | inactive
40 | Cc1ccc2c(c1N)C(=O)c1ccccc1C2=O | inactive
